Test results reported in PubChem BioAssay (NCATS).
Results filed as inconclusive are left out. Calls of active or inactive are those of the source. Calls come from the whole dose curve; as a rule, active = well fitted cell-killing curve with a large enough effect; inconclusive = small, poorly fitted or top-dose-only effect, or effect the other way; inactive = flat fitted curve, though single readings scatter.

Columns and labels:
Assay in all cases: Primary qHTS to identify gynecologic anti-cancer compounds using libraries of approved drugs and bioactive compounds (AID 1345084); note: nearly all actives have a fitted effect of over 55% in size
C33A = settings: Gynecologic cancer cell panel viability, ATPlite luminescence, 48 h; series mostly up to 57.5 µM
Procedure, shortened: (§1)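 Cells, 1,000 per well, were allowed to settle for 16 h at 37 C before compound addition. Five concentrations were tested for 48 h, and viability was read by ATPlite luminescence after 15 min at room temperature.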

CAOV3 = settings: Gynecologic cancer cell panel viability, ATPlite luminescence, 48 h; series mostly up to 57.5 µM
Procedure, shortened: as §1

CASKI = settings: Gynecologic cancer cell panel viability, ATPlite luminescence, 48 h; series mostly up to 57.5 µM
Procedure, shortened: as §1

Es-2 = settings: Gynecologic cancer cell panel viability, ATPlite luminescence, 48 h; series mostly up to 57.5 µM
Procedure, shortened: as §1

HeLa = settings: Gynecologic cancer cell panel viability, ATPlite luminescence, 48 h; series mostly up to 57.5 µM
Procedure, shortened: as §1

Hek293T = settings: Gynecologic cancer cell panel viability, ATPlite luminescence, 48 h, control line for the selectivity index; series mostly up to 57.5 µM
Procedure, shortened: as §1

JEG-3 = settings: Gynecologic cancer cell panel viability, ATPlite luminescence, 48 h; series mostly up to 57.5 µM
Procedure, shortened: as §1

OV90 = settings: Gynecologic cancer cell panel viability, ATPlite luminescence, 48 h; series mostly up to 57.5 µM
Procedure, shortened: as §1

PA-1 = settings: Gynecologic cancer cell panel viability, ATPlite luminescence, 48 h; series mostly up to 57.5 µM
Procedure, shortened: as §1

Measured: Potency

COC1=CC(=O)O/C1=C(/OC)[C@@H]1O[C@H]1c1ccccc1
not listed: PA-1
inactive: all other assays above

CCCCC1CCN(CCCN2C(=O)CCc3ccccc32)CC1
not listed: PA-1
inactive: all other assays above

CCNc1nc(Nc2cc(F)c(C(=O)N3CCOCC3)cc2OC)ncc1C(F)(F)F
not listed: PA-1
inactive: all other assays above

CC(C)(O)c1ccn2c(-c3ccc(F)c(-c4ccc(F)cc4C#N)c3)cnc2c1F
not listed: PA-1
inactive: all other assays above

CCc1cc2c(cc1CC)CC(NCC(O)c1ccc(O)c3[nH]c(=O)ccc13)C2 (centres undefined)
inactive: all assays above

CC1(C)CC[C@]2(C(=O)O[C@@H]3O[C@H](CO)[C@@H](O)[C@H](O)[C@H]3O)CC[C@]3(C)C(=CCC4[C@@]5(C)CC[C@H](O[C@@H]6O[C@H](C(=O)O)[C@H](O)[C@H](O)[C@H]6O)C(C)(C)C5CC[C@]43C)[C@@H]2C1 (some centres undefined)
not listed: PA-1
inactive: all other assays above

CC1(CO)CC(O)[C@]2(C(=O)O)CCC34CC3(C=CC3[C@]5(C)C(CC[C@]34C)C(C)(CO)[C@@H](O)[C@H](O)[C@@H]5O)C2C1 (some centres undefined)
not listed: PA-1
inactive: all other assays above

C=C1CCC2[C@](C)(CCC[C@@]2(C)C=O)[C@H]1CC/C(C)=C/CO (some centres undefined)
not listed: PA-1
inactive: all other assays above

CNc1cccc(CCOc2ccc3c(c2)CN(CC(F)(F)F)C(=O)[C@H](CC(=O)O)C3)n1
not listed: PA-1
inactive: all other assays above

CN(C)c1ccnc2sc3c(=O)n(N4CCCCCC4)cnc3c12
inactive: all assays above

COc1cc(OC)c2c(=O)[nH]c(-c3cc(C)c(OCCO)c(C)c3)nc2c1
not listed: PA-1
inactive: all other assays above

O=c1[nH]c2ccc(C#CCN3CCC(Cc4ccccc4)CC3)cc2[nH]1
not listed: PA-1
inactive: all other assays above

CCn1c(=O)c(-c2ccc(-c3cncs3)cc2Cl)cc2cnc(Nc3ccc(N4CCN(C)CC4)cc3)nc21
not listed: PA-1
inactive: all other assays above

O=C(NCCCN1CCOCC1)c1cnn2c(-c3ccccc3)cc(-c3ccccc3)nc12
not listed: PA-1
inactive: all other assays above

CCN1CCN(Cc2ccc(C(=O)Nc3ccc(C)c(Oc4ccc5c(c4)CC(=O)N5)c3)cc2C(F)(F)F)CC1
not listed: PA-1
inactive: all other assays above

CN1CCN(c2ccc(Nc3cc(-c4cccc(-n5ccc6cc(C7CC7)cc(F)c6c5=O)c4CO)cn(C)c3=O)nc2)CC1
not listed: PA-1
inactive: all other assays above

CNC(=O)c1cc(Oc2ccc(NC(=O)c3cccc(C(F)(F)F)c3)cc2)ccn1
not listed: PA-1
inactive: all other assays above

O=C(Nc1ccc(-c2ccnc(Nc3ccc(N4CCOCC4)cc3)n2)cc1)C1CCCN1 (centres undefined)
not listed: PA-1
inactive: all other assays above

CC(=O)c1c(C)cc2cccc(O)c2c1O[C@@H]1O[C@H](CO)[C@@H](O)[C@H](O)[C@H]1O
not listed: PA-1
inactive: all other assays above
